Data reported in PubChem BioAssay.
For some assays here: Entries with a potency or affinity are not part of this list. The source made the active and inactive calls. Unless noted, no rule for the calls is given here.

Experiments:
[1] = antimalarial activity against Dd2 strain (AID 2302;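 active = growth inhibition above 50% at the single 2 µM test dose, taken to imply half-maximal potency below 2 µM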;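 also: 0% = DMSO untreated growth and 100% = chloroquine plus artemisinin killed control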); details: P. falciparum Dd2 in RBCs, LDH growth readout, 72 h; at 2 µM; stronger effect = higher value
[2] = human hepatoma cell viability loss – ATP luminescence, cytotoxicity control for P. falciparum antimalarial project, primary screen (AID 2303;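 active = inhibition above 50%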;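 also: 0% = DMSO wells and 100% = digitonin-killed cells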); details: HepG2 viability, 24-48 h, at 10 µM, stronger effect = higher value
[3] = target: L-lactate dehydrogenase (Plasmodium falciparum (isolate CDC / Honduras)) (UniProt Q27743); experiment: PfLDH activity inhibition – cell lysate, 3D7 strain, counter-screen for P. falciparum growth inhibition project (AID 2304);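 also: 0% = vehicle and 100% = reference inhibitor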; details: P. falciparum 3D7 crude extract, LDH APAD/NBT absorbance; at 2 µM; stronger effect = higher value
Chain of L-lactate dehydrogenase (Plasmodium falciparum (isolate CDC / Honduras)) (Q27743 whole entry, looked up): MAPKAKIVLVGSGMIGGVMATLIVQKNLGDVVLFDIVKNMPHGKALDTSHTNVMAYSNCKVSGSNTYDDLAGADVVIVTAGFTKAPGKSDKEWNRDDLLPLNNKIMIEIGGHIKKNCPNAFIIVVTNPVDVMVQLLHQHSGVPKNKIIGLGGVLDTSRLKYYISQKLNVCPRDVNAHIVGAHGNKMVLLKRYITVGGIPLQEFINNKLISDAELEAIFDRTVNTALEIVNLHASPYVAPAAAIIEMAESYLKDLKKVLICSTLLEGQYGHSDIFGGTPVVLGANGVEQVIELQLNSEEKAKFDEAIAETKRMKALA

[4] = inhibition of 3D7 malaria parasite growth – strain 3D7 (AID 2306);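 also: 0% = DMSO wells and 100% = chloroquine plus artemisinin control wells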; details: P. falciparum 3D7 erythrocytic growth, LDH absorbance, 72 h; at 2 µM; stronger effect = higher value
[5] = target: Calcium-dependent protein kinase 1 (Plasmodium falciparum (isolate 3D7)) (UniProt P62344); experiment: PfCDPK1 kinase inhibitors, biochemical, TCAMS library (AID 1159585; cut-off not given, nearly all actives have IC50 up to about 0.98 µM;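 also: inhibitors leave more ATP so luminescence rises with inhibition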); details: recombinant PfCDPK1, Kinase-Glo ATP depletion luminescence
Chain of Calcium-dependent protein kinase 1 (Plasmodium falciparum (isolate 3D7)) (P62344 whole entry, looked up): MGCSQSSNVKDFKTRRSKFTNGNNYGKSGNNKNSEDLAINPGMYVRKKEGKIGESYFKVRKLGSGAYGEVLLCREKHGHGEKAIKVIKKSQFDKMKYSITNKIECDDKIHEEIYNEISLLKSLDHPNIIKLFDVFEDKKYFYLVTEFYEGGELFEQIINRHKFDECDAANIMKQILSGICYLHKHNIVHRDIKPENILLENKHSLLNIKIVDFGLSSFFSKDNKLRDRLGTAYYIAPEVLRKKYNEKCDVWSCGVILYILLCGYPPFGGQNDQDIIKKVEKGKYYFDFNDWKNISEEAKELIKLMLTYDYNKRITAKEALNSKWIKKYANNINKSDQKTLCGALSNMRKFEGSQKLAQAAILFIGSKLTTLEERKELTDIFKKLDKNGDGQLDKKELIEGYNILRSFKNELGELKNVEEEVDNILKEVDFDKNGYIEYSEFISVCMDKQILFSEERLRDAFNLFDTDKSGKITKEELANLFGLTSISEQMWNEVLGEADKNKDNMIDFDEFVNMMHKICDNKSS

[6] = target: Plasmodium falciparum protein kinase 6 (PK6, PF3D7_1337100) (UniProt Q8IDW1); experiment: PfPK6 kinase inhibitors, biochemical, TCAMS library (AID 1159586); details: recombinant PfPK6, Kinase-Glo ATP depletion luminescence
Chain of Plasmodium falciparum protein kinase 6 (PK6, PF3D7_1337100) (Q8IDW1 1-305): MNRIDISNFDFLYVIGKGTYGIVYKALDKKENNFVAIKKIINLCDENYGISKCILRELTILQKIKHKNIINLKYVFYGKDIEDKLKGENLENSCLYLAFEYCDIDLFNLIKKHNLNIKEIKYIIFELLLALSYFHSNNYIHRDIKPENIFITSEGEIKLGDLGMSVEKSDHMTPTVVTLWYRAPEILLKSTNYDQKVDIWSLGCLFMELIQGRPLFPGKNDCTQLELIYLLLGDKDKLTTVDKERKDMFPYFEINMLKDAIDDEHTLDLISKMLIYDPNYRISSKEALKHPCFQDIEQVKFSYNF

[7] = target: Protein kinase 7 (PK7), Plasmodium falciparum 3D7 (PF3D7_0213400) (UniProt Q7YTF7); experiment: inhibition of Plasmodium PK7 catalytic activity – biochemical, TCAMS antimalarial set, Kinase-Glo luminescence (AID 1159587); details: recombinant PfPK7, Kinase-Glo ATP depletion luminescence
Chain of Protein kinase 7 (PK7), Plasmodium falciparum 3D7 (PF3D7_0213400) (Q7YTF7 1-343): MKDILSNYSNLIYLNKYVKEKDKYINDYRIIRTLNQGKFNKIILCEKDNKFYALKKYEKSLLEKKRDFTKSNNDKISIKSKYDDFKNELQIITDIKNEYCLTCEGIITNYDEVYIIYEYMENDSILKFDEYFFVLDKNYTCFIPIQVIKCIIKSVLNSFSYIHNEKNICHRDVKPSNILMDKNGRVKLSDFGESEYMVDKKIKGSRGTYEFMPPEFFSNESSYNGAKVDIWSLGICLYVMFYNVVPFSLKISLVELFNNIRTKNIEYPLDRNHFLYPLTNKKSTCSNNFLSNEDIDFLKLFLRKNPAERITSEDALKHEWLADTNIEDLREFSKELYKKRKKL

[8] = target: Calcium-dependent protein kinase 4 (Plasmodium falciparum (isolate 3D7)) (UniProt Q8IBS5); experiment: PfCDPK4 kinase inhibitors, biochemical, TCAMS library (AID 1159588; cut-off not given, nearly all actives have IC50 up to about 0.91 µM); details: recombinant PfCDPK4, Kinase-Glo ATP depletion luminescence
Chain of Calcium-dependent protein kinase 4 (Plasmodium falciparum (isolate 3D7)) (Q8IBS5 whole entry, looked up): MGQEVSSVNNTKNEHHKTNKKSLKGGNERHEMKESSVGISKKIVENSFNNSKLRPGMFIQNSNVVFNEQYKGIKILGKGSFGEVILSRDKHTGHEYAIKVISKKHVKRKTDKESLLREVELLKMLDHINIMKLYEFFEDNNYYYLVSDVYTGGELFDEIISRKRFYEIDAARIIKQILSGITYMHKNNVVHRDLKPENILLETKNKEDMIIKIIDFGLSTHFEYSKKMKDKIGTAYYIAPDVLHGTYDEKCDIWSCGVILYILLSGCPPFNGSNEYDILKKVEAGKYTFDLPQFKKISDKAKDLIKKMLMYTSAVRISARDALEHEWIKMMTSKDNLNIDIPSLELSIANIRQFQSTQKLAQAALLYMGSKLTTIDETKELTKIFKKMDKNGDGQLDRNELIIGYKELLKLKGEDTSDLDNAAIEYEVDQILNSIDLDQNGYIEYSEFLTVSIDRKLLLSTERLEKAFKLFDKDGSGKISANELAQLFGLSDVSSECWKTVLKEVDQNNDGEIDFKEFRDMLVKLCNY

CC(C)CCNC(=O)C1Cc2c([nH]c3cc(Cl)ccc23)C2(CCN(CCc3ccccc3)CC2)N1 (stereo not given)
active: growth inhibition [1] 55% | growth inhibition [4] 103%
inactive: inhibition [2] 17% | inhibition [3] 5% | outcome [5] | outcome [6] | outcome [7] | outcome [8]

CC(NC(C)c1cccc(Cl)c1)C(=O)Nc1cc(C(F)(F)F)ccc1N1CCOCC1 (stereo not given)
active: growth inhibition [4] 89%
inactive: growth inhibition [1] 33% | inhibition [2] 30% | inhibition [3] 1% | outcome [5] | outcome [6] | outcome [7] | outcome [8]

Cc1nn(-c2cccc(C(F)(F)F)c2)c2sc(C(=O)NC3CCN(C(C)C)CC3)cc12
active: inhibition [2] 98% | growth inhibition [4] 94%
inactive: growth inhibition [1] 20% | inhibition [3] -4% | outcome [5] | outcome [6] | outcome [7] | outcome [8]

CCCCCCN1CCCN(Cc2ccc(C(=O)Nc3ccc(C(C)(C)C)cc3)cc2)CC1
active: inhibition [2] 53% | growth inhibition [4] 100%
inactive: growth inhibition [1] 32% | inhibition [3] -3% | outcome [5] | outcome [6] | outcome [7] | outcome [8]

O=C(/C=C/c1ccc(Cl)c(Cl)c1)NCCCCCCN1CCCN(C(=O)Nc2ccc(C(F)(F)F)cc2)CC1
inactive: growth inhibition [1] 25% | inhibition [2] 47% | inhibition [3] -8% | outcome [5] | outcome [6] | outcome [7] | outcome [8]
active: growth inhibition [4] 100%

O=C1c2ccccc2CN1CCCN1CCC(Oc2ccc(F)cc2)CC1
inactive: growth inhibition [1] 1% | inhibition [2] 14% | inhibition [3] 3% | outcome [5] | outcome [6] | outcome [7] | outcome [8]
active: growth inhibition [4] 97%

CCOC(=O)c1ccc(NC(=O)Nc2ccc(-c3cccc(-c4nc5ccccc5[nH]4)c3)cc2)cc1
inactive: inhibition [3] -4% | outcome [5] | outcome [6] | outcome [7] | outcome [8]
active: growth inhibition [1] 99% | inhibition [2] 94% | growth inhibition [4] 101%

c1ccc2c(c1)CN(CC1CCOCC1)CC1(CCN(Cc3c[nH]c4cnccc34)CC1)O2
active: growth inhibition [4] 99%
inactive: growth inhibition [1] 7% | inhibition [2] 21% | inhibition [3] -3% | outcome [5] | outcome [6] | outcome [7] | outcome [8]

COCCn1c(-c2nc(-c3ccc(F)cc3)cnc2N)nc2ccccc21
active: growth inhibition [1] 98% | growth inhibition [4] 98%
inactive: inhibition [2] 16% | inhibition [3] -6% | outcome [5] | outcome [6] | outcome [7] | outcome [8]

Nc1nccc2ccc(-c3ccc(Oc4ccccc4)cc3)cc12
active: growth inhibition [1] 80% | growth inhibition [4] 98%
inactive: inhibition [2] 36% | inhibition [3] -3% | outcome [5] | outcome [6] | outcome [7] | outcome [8]
